# Measurements reported in PubChem BioAssay AID485314 (National Center for Advancing Translational Sciences (NCATS), 2010).
# Screen size: about 340,000 compounds; about 4,500 (1.3%) were called active. Another 5% or so got no clear call; they are omitted. The sample holds actives, similar compounds and a random draw of the others, so the mix is not that of the screen. Values without a mark were called inactive. Calls come from the whole dose curve; as a rule, active = well fitted inhibition curve with a large enough effect; inconclusive = small, poorly fitted or top-dose-only effect, or another doubt; inactive = no such curve, though single readings can be large or run the other way.
# Biological target: DNA polymerase beta (Homo sapiens) (UniProt P06746)
# Experiment: qHTS Assay for Inhibitors of DNA Polymerase Beta
# Details: Pol beta primer extension/strand displacement, fluorescence kinetic; series mostly up to 114 µM; activity change, negative = inhibition: at the top concentration
# In short: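 Enzyme-only controls used 10 nM Pol beta; buffer lacking enzyme served as negative control. Compound preincubated 15 min, then 50 nM substrate added; 0 and 10 min reads at room temperature.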
# % is set by controls: 0 for no effect and ±100 for the full control effect; potency is the fitted concentration of half-maximal effect.
SMILES,"activity change, negative = inhibition [%]",Potency
CCc1nc(Nc2ccc(NC(C)=O)cc2)c2oc3ccccc3c2n1,13.3,–
O=C(Cc1ccc(F)cc1)N/N=C/c1ccc2c(c1)OCO2,90.3,–
CN1C(=O)/C(=C/c2ccco2)SC1=Nc1cccc(C(=O)O)c1,–,17.8 µM (active)
Cc1ccc(C2CCN(C(=O)c3cnn(-c4ccccc4Cl)c3C3CCN(C(=O)OC(C)(C)C)CC3)C2)cc1 (configuration not stated),2.89,–
CCCOc1cccc(C(=O)Nc2cccc(NC(=O)c3ccc(C(C)(C)C)cc3)c2)c1,0.549,–
C=CC1C(OC2OC(CO)C(O)C(O)C2O)OC=C(C(=O)OC)C1CC1CC(=O)CC(CC(=O)CCc2ccc(O)cc2)O1 (configuration not stated),-1.69,–
CCOc1ccc(NC(=O)c2ncoc2-c2ccco2)cc1,-4.76,–
COc1ccc(C)cc1NC(=O)C(=O)NCCc1sc(-c2cccc(C)c2)nc1C,1.3,–
COc1ccc(C2CC(c3ccccc3)=NN2C(=O)COC(=O)COc2ccccc2)cc1 (configuration not stated),-1.43,–
Clc1cccc(-c2nc3nc4ccccc4nc3n2Cc2ccco2)c1,-2.15,–
C/C(=N\NS(=O)(=O)c1ccc(Br)cc1)c1cccs1,19.8,–
CC(=O)c1ccc(NC(=O)CSc2nc(-c3ccccc3F)nc3c2c(=O)n(C)c(=O)n3C)cc1,15.7,–
CCOc1cccc(CC(=O)N2CCc3c([nH]c4ccccc34)C2c2ccc(OC)cc2)c1OCC (configuration not stated),-16.3,–
CCOc1ccc(OCC)c(NC(=O)CN(c2ccc(C)cc2)S(=O)(=O)c2c(C)n[nH]c2C)c1,6.89,–
O=C(Nc1ccc(Oc2ccccc2)cc1)C1CCN(S(=O)(=O)c2ccc(Cl)cc2)CC1,0.848,–
COc1ccc(S(=O)(=O)Nc2cc3c(C(=O)OC(C)C)c(C)oc3c3ccccc23)cc1,-24.9,–
COC(=O)c1ccc(C2C(C(=O)Nc3ccccc3)=C(C)Nc3nc4ccccc4n32)cc1 (configuration not stated),-9.73,–
COc1ccc(NC(=O)c2sc3nc[nH]c(=O)c3c2C)cc1,2.14,–
CCc1cccc(NC(=O)CN(C)S(=O)(=O)c2ccc3[nH]c4c(c3c2)CCCC4)c1,0.243,–
Cc1ccc(N=C2NC(=O)/C(=C/C=C/c3ccco3)S2)cc1C,–,10 µM (active)
O=C(Nc1ccc(OC(F)(F)F)cc1)C1CCCN(S(=O)(=O)c2ccc(Br)s2)C1 (configuration not stated),-6.29,–

SMILES,"activity change, negative = inhibition [%]",Potency
O=C(CCc1ccccc1)NCCc1cccs1,16.8,–
Cc1ccccc1OCCSc1nc2ccc(NC(=O)c3ccco3)cc2s1,0.968,–
COc1cccc(C(=O)Nc2ccc(-c3cc(C(F)(F)F)nn3-c3ccccc3)cc2)c1,10.5,–
O=C(/C=C/c1ccccc1)N1CCN(Cc2cc(=O)n3nc(-c4ccccc4F)sc3n2)CC1,5.97,–
CCOc1ccccc1CNC(=O)c1ccc(-n2c(C)cc3c2CCC(C)C3)cc1 (configuration not stated),-5.46,–
CC(C)c1ccc(NS(=O)(=O)c2ccc3[nH]cc(C(=O)NC4CCCC4)c(=O)c3c2)cc1,–,20 µM (active)
COc1ccc(S(=O)(=O)N(CCCN2CCCC2=O)Cc2cc3c(C)ccc(C)c3[nH]c2=O)cc1,–,89.1 µM (active)
Cc1cccc(NC(=O)/C(=C\c2ccco2)NC(=O)c2ccccc2)c1,0.753,–
CCc1nc2c(cnn2-c2ccc(C)cc2)c(=O)n1-c1ccc(C)cc1,-17.5,–
O=C(CSc1ccc(-c2ccco2)nn1)NCc1ccc2c(c1)OCO2,–,15.8 µM (active)
O=C(c1cc2cc(Br)cc(Br)c2oc1=O)N1CCOCC1,7.01,–
O=C(/C=C/c1cn(CC(O)CN2CCc3ccccc32)c2ccccc12)c1ccc(Br)cc1 (configuration not stated),36.6,–
COCCN1C=C2C(=O)C(C)(OC(=O)C3CCCC3)C(=O)C=C2C=C1c1ccsc1 (configuration not stated),0.629,–
Cc1cccc(C(=O)NCCc2nc3ccccc3n2Cc2ccccc2Cl)c1,6.4,–
CCc1ccc(NC(=O)c2cc(S(=O)(=O)NC3CCCCCC3)ccc2F)cc1,1.54,–
Cc1ccc2nc(-c3ccc(O)cc3)c(Nc3ccc4c(c3)OCO4)n2c1,39.3,–
COc1ccccc1N1CC(C(=O)Nc2ccc(S(=O)(=O)N3CCOCC3)cc2)CC1=O (configuration not stated),–,79.4 µM (active)
O=C(OCN1C(=O)c2ccccc2C1=O)/C(=C\c1ccco1)NC(=O)c1ccccc1,17.1,–
CCn1c2ccccc2c2cc(CN3CCN(Cc4cccc(Cl)c4)CC3)ccc21,2.61,–
CCOC(=O)c1c(C)[nH]c(CCC(=O)Nc2ccc(OC)c(OC)c2)c1C,4.37,–
CCOC(=O)c1sc2nc(CSCC(=O)OCc3ccc(C(=O)OC)o3)[nH]c(=O)c2c1C,-0.296,–

SMILES,"activity change, negative = inhibition [%]",Potency
Cc1ccc(OCC(=O)Nc2ccc(-c3nnc(-c4ccco4)o3)cc2)cc1,–,14.1 µM (active)
CCn1c(C)c(C)c2cc(C(=O)NCCc3cc(OC)ccc3OC)ccc21,-1.85,–
O=C(Nc1nnc(Cc2ccccc2)s1)c1cnccn1,5.98,–
O=C1c2cccc3cccc(c23)C(=O)N1CCCCCc1n[nH]c(=S)o1,0.636,–
COc1cc(OC)cc(-c2nnc(SCC(=O)Nc3ccc(C(=O)O)cc3)s2)c1,0.87,–
COc1ccc(C(=O)NCC(c2ccc(N(C)C)cc2)N2CCc3ccccc32)c(OC)c1 (configuration not stated),32,–
CCN(CC)c1ccc(NC(=O)Cn2nc3c(cc2=O)CCCC3)c(C)c1,-15.3,–
Fc1ccc(-c2ccc(-c3nn4c(-c5ccco5)nnc4s3)o2)cc1,–,44.7 µM (active)
COc1ccc(Cl)cc1NC(=O)CCS(=O)(=O)c1ccc(Br)cc1,–,3.16 µM (active)
CC(C)c1ccc(Nc2nnc(SCC(=O)c3nnc(-c4ccccc4)o3)s2)cc1,–,39.8 µM (active)
COc1ccc(-c2noc(CSc3nnc(-c4ccccc4)n3-c3ccc(F)cc3)n2)c(OC)c1,2.59,–
Cc1c(CCC(=O)O)c(=O)oc2c(C)c(OCc3ccccc3Cl)ccc12,–,12.6 µM (active)
CC(=O)Nc1cccc(NC(=O)CSc2nccn2Cc2ccc3c(c2)OCO3)c1,-15.7,–
COc1ccc(NC(=O)CSc2nc(NS(=O)(=O)c3ccc(C)cc3)cc(=O)[nH]2)cc1,–,17.8 µM (active)
Cc1ccc2onc(CC(=O)N3CCN(c4ccc(Cl)cc4)CC3)c2c1,-2.82,–
COc1ccc(-c2nn(-c3ccccc3)cc2/C=C2/SC(=S)N(CCCC(=O)O)C2=O)c(C)c1,5.41,–
O=C(C1CCC1)N1CCN(c2ccccc2)CC1,12.2,–
CSc1ccc(CCNC(=O)c2cnn(-c3ccccc3)c2-n2cccc2)cc1,-27.9,–
Oc1c(C(c2ccccc2Cl)N2CCOCC2)sc2nc(-c3ccco3)nn12 (configuration not stated),-23.3,–
COc1ccc(N2CCN(S(=O)(=O)c3ccc4c(c3)N(C(C)=O)CCO4)CC2)cc1,-5.9,–
